# Screening data as filed in PubChem.
# Only some compounds are listed: those with a hit (about 8.9% of all), similar ones and a draw of the others.
# KB-3-1 cytotox – KB-3-1 parental cell cytotoxicity. KB-3-1 viability, CellTiter-Glo ATP luminescence, 72 h. Potency, µM (top dose mostly 46.1 µM), actives largely listed as cytotoxic. 400,000 tested, 1.4% active. AID 1347075; note: nearly all actives have a fitted effect of over 60% in size
#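 Cells are dispensed, compounds pinned in, plates held at 37 °C for 72 h, then CellTiter-Glo is added and luminescence read after 10 minutes. Cell line: parental KB-3-1 in phenol-red-free DMEM, 10% FBS.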
# KB-V1 cytotox – KB-V1 MDR subline cytotoxicity. KB-V1 MDR cells viability, CellTiter-Glo, 72 h. Potency, µM (highest dose often 46.1 µM), hits mostly cytotoxic. 400,000 tested, 3.4% active; note: nearly all actives have a fitted effect of over 60% in size
#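 qHTS viability screen in drug-selected KB-V1 MDR cells: 72 h compound treatment at 37 degrees C, ATP luminescence end point.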
# D3 antag – blocks the human D3 dopamine receptor. P35462. D3R cells, DiscoveRx beta-arrestin luminescence, antagonist mode; active compounds read low. 360,000 tested, 2.5% active. AID 652054. max response, negative = inhibition, %; in the data active = max response below about -50%; inconclusive = no clear call, values can overlap the other calls
# Target sequence (P35462 whole entry, looked up): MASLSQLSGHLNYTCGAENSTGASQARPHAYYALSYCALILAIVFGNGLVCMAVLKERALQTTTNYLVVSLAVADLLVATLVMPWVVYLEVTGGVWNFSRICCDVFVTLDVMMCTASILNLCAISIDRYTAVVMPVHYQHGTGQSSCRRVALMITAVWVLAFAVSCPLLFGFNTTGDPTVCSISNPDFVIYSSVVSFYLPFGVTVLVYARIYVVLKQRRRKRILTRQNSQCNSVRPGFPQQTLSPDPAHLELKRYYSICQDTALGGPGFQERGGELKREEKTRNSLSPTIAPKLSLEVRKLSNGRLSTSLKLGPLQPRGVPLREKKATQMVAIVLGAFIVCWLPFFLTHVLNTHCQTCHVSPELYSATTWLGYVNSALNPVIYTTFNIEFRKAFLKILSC
#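 Cells plated overnight at 1500 cells/well, then exposed to library compounds with dopamine controls for 90 minutes at 37 degrees C. DiscoveRx reagent added for 30–60 minutes at room temperature; luminescence read, quantitative HTS format.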
# SW480 rerep – DNA re-replication induction in SW480 cells; SW480 DNA re-replication, Hoechst DNA content imaging, 48 h; Potency, µM (highest dose often 46.1 µM), usual class: activators; 340,000 tested, 1.8% active; note: nearly all actives have a fitted effect of over 55% in size
#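 Quantitative HTS format with DMSO vehicle controls; 48 hr drug incubation at 37 C, then 40 min Hoechst staining and scanning imager measurement at 405 nm excitation.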
# MCF10A rerep – induces DNA re-replication in MCF 10a normal breast cells; 350,000 tested, 2.9% active; MCF 10A DNA re-replication, Hoechst nuclear intensity, 48 h; AID 624296; Potency, µM (top dose mostly 46.1 µM), hits mostly activators; note: nearly all actives have a fitted effect of over 50% in size
# D3 ag – D3 dopamine receptor (human) agonism; 410,000 tested, 0.58% active; D3R DiscoveRx beta-arrestin cells, luminescence, 90 min; max activation, %; P35462; in the data active = max activation above about 30%
#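 Cells at 1500/well, incubated overnight, then treated with pinned compounds (dopamine as control) for 90 min at 37 degrees C. DiscoveRx reagent added for 30 - 60 minutes at room temperature; luminescence read.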
# Numbers stand for hits; 0 = inactive; ? = inconclusive; - = not tested or not shown; ! = not confirmed by another sample. Unless noted, calls come from the whole dose curve; as a rule, active = well fitted curve in the direction sought with a large enough effect; inconclusive = small, poorly fitted or top-dose-only effect, or another doubt; inactive = no such curve, though single readings can be large; an effect the other way counts as inactive or inconclusive.
SMILES,KB-3-1 cytotox,KB-V1 cytotox,D3 antag,SW480 rerep,MCF10A rerep,D3 ag
COc1cc(CNc2ccc(O)cc2)cc(Br)c1OCc1ccccc1F,0,0,0,?,?,0
O=c1cc(C(F)(F)F)[nH]c2ccc(OC(F)(F)F)cc12,?,?,0,0,?,32.6
COc1ccc(CCNC(=O)c2csc3c2CCCCC3)c(OC)c1,?,?,-,-,-,0
Cc1ccc2sc(N(CCCN(C)C)C(=O)c3ccc(S(=O)(=O)N(C)C4CCCCC4)cc3)nc2c1C,23µM,18µM,0,?,23µM,0
CC(=O)Cc1nsc(NC(=O)c2ccc(-c3cc(C(F)(F)F)ccc3Cl)o2)n1,0,0,0,?,3.3µM,0
O=C1CC(/C=C/c2ccncc2)=Nc2ccccc2N1,?,?,0,16µM,?,0
O=C1NCN(c2ccccc2)C12CCN(CCCC(c1ccc(F)cc1)c1ccc(F)cc1)CC2,?,?,-104,?,27µM!,0
FC(F)(F)c1nc2ccccc2n2c(-c3ccc(Cl)cc3)nnc12,4.61µM,5.8µM,0,0,13µM,0
CC1=C/C(=C(/c2ccc(O)c(C)c2)c2ccccc2S(=O)(=O)O)C=CC1=O,0,0,-55.6,0,0,0
COc1ccc2c(c1)c(C(=O)CN1CCN(C(=O)c3ccco3)CC1)c(C)n2C,0,23µM,0,0,?,0
Cc1ccc(C)c(-c2cc(C(=O)Nc3sc(C)c(C)c3C(N)=O)c3ccccc3n2)c1,?,4.1µM,0,0,?,46
Cc1sc2cc3c(c(C(=O)c4ccccc4)[n+]2c1C)-c1cccc2cccc-3c12,7.31µM,0,0,?,11.6µM,0
Cc1ccc(C)c(NS(=O)(=O)c2cc3c(cc2C)n(C)c(=O)c(=O)n3C)c1,0,0,-,-,-,0
CCOc1ccccc1NC(=O)c1c(Br)cnn1C,?,?,0,0,0,35.4
CC(=O)c1ccc(NC(=O)CSc2nc(=O)n(Cc3ccncc3)c3c2CCC3)cc1,0,0,-,-,-,0
Cc1ccc(C(=O)CCNc2ccccc2)o1,0,0,0,?,7.08µM,0
CCN(CC)S(=O)(=O)c1ccc2c(c1)N(CC(=O)NCCCN1CCN(c3ccc(OC)cc3)CC1)C(=O)CO2,0,0,-,-,-,0
Cn1c(SCC(=O)N2CCN(c3cccc(Cl)c3)CC2)nnc1-c1ccncc1,13µM,16µM,0,0,0,0
O=C1c2cc(S(=O)(=O)N3CCOCC3)ccc2-c2ccc(S(=O)(=O)N3CCOCC3)cc21,?,0,-,-,-,-
C=CCOC(=O)C1=C(C)NC(SCC(=O)Nc2nccs2)=C(C#N)C1c1ccc(Cl)cc1 (stereo not drawn),?,0,0,1.58µM,1µM,0
CCOc1ccc(C(=O)NCCS(=O)(=O)N2CCN(c3cccc(Cl)c3)CC2)cc1,0,0,-,-,-,0
Cc1ccc(C(C(=O)NC(C)(C)C)N(Cc2cccs2)C(=O)c2ccc3c(c2)OCCO3)cc1 (stereo not drawn),0,?,0,?,0,0
COc1ccc(S(=O)(=O)N2CCC(C(=O)NCCOc3ccccc3F)CC2)cc1OC,0,23µM,0,0,0,0
O=C(CCc1nc2ccccc2[nH]1)Nc1ccccc1F,0,0,0,0,0,0
O=C(Nc1cccc(Cl)c1)C1CCN(S(=O)(=O)Cc2ccccc2)CC1,0,0,-,-,-,0
SMILES,KB-3-1 cytotox,KB-V1 cytotox,D3 antag,SW480 rerep,MCF10A rerep,D3 ag
CCOC(=O)c1ccc(NC(=O)c2c(C)oc3nc(C)nc(N4CCCC4)c23)cc1,-,-,-,-,-,0
COc1ccc(CC(C)N2CCN(c3cccc(C(F)(F)F)c3)CC2)cc1OC (stereo not drawn),0,18µM,-88,0,0,0
CC1=NN(c2nc(-c3ccc(C)cc3)cs2)C(=O)C1N=Nc1ccccc1O (stereo not drawn),0,0,-64.5,0.731µM,?,0
Nc1nc2ncc(C(=O)c3cc(Cl)cc(Cl)c3O)cc2s1,0,0,0,0,0,0
O=C(Nc1ccc(C(=O)N2CCCC2)cc1)c1ccccc1Br,-,-,0,0,0,0
CCOC(=O)c1c(NC(=O)N/N=C/c2ccccc2OCC)sc(C(C)=O)c1C,16µM,?,0,0,?,0
Cc1cccc(NC(=O)C(=O)NCC(c2cccnc2)N2CCN(Cc3ccccc3)CC2)c1 (stereo not drawn),0,0,-,-,-,0
Cc1c2cnn(-c3ccccc3)c(=O)c2c(C)n1CCCC(=O)Nc1cccc(F)c1,0,0,-,-,-,0
